# Rows were chosen to be rich in hits. Some 21% of all compounds tested hit in one or more screens of this group.
# Gal4-VP16 FLuc: inhibits Gal4-VP16 luciferase reporter, ROR gamma counter-screen; Potency, µM (titrated, usually from 53.6 µM), without a hit: at the top dose activity, negative = inhibition, most hits filed as inhibitors; Drosophila S2 Gal4-VP16 UAS-luciferase, luminescence, 20 h; 310,000 compounds, 3.5% hits;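 further: Gal4-VP16 expression switched on by copper sulfate through the metallothionein promoter; potency means the concentration at half of the fitted maximal effect; nearly all actives have a fitted effect of over 50% in size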
# IL1B secr inh: inflammasome signaling inhibition, IL-1 beta readout; 360,000 compounds, 4.7% hits; activity change, % at 57.5 µM; THP-1 LPS/ATP IL-1B secretion, AlphaLISA, 16 h; hits give low values; in the data active means activity change below about -50%; inconclusive means mostly about -30% to -49%
#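 Secreted IL-1B measured by AlphaLISA bead assay after 16 h compound exposure of THP-1 cells; compounds (final up to 57.5 uM) added 1 h before LPS (250 ng/mL) and ATP (1.25 mM) stimulation; lower signal means less secretion.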
# DT40 TDP1 CPT: DT40-hTDP1 cell growth loss with CPT. 420,000 compounds, 12% hits. AID 686979. Potency, µM (top dose mostly 46.2 µM), for inactives: at the top dose activity change, negative = growth inhibition, hits mostly inhibitors. chicken DT40 Tdp1-/-;hTDP1 cells + 20 nM CPT, ATP luminescence, 48 h; further: potency means the concentration at half of the fitted maximal effect; nearly all actives have a fitted effect of over 55% in size
#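 Cell growth measured by CellTiter-Glo luminescence after a minimum 48 h, 37 C compound exposure with 20 nM CPT in Tdp1-knockout DT40 cells stably expressing hTDP1, seeded 400/well; qHTS titration format.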
# RORgamma inh: blocks mouse ROR gamma transcriptional activity | P51450 | Drosophila S2 Gal4-RORgamma UAS-luciferase reporter, 20 h | Potency, µM (highest dose often 53.6 µM), inactives show at the highest dose activity change, negative = inhibition, actives largely listed as inhibitors | 310,000 compounds, 5.4% hits; further: potency means the concentration at half of the fitted maximal effect; nearly all actives have a fitted effect of over 60% in size
# Target sequence (P51450 whole entry, looked up, the tested form may be a part): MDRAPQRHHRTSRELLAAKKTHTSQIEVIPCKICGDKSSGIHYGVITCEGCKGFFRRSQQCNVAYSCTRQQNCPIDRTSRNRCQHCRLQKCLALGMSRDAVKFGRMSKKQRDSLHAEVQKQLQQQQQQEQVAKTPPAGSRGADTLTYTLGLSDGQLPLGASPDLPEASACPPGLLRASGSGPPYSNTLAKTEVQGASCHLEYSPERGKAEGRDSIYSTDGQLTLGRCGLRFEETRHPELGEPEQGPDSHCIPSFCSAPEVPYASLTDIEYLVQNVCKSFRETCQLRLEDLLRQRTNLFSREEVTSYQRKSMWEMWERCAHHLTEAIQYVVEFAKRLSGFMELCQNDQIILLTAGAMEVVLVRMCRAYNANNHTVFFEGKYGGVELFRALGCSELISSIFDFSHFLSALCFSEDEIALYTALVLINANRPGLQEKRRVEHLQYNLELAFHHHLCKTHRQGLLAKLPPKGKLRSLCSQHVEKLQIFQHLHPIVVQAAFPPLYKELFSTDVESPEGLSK
#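 Luminescence from a UAS-regulated Photinus luciferase reporter in stably transfected Drosophila Schneider cells is measured; decreased signal marks ROR gamma inhibition. Fusion expression is induced by 700 uM copper sulfate for 20 hr.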
# ELG1 DNA repair: blocks ELG1-dependent DNA repair in HEK293T cells; HEK293T ELG1-luciferase reporter, luminescence, 16 h; DNA damage induced by 5-fluorouridine; AID 504467; 330,000 compounds, 2.3% hits; Potency, µM (top dose mostly 46.1 µM), inactives show at the top dose activity change, negative = inhibition, most hits filed as inhibitors; further: potency means the concentration at half of the fitted maximal effect; nearly all actives have a fitted effect of over 55% in size
#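 Reporter activity after DNA damage by 5-fluorouridine is monitored. Compound-treated cells incubate 16 hr at 37 °C, then ONE-Glo is added for 30 min before luminescence reading.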
# TDP1 cell noCPT: qHTS for Inhibitors of human tyrosyl-DNA phosphodiesterase 1 (TDP1): qHTS in cells in absence of CPT | DT40 Tdp1-/- hTDP1 cells, no CPT, ATP luminescence, 48 h | Potency, µM (titrated, usually from 46.2 µM), for inactives: at the highest dose activity change, negative = growth inhibition, hits mostly inhibitors | 420,000 compounds, 15% hits; further: potency means the concentration at half of the fitted maximal effect; nearly all actives have a fitted effect of over 55% in size
#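 Camptothecin absent (DMSO only). Human TDP1-complemented DT40 knockout cells, 400 cells/well, 37 °C for minimum 48 hr; ATP measured via CellTiter-Glo, 30 min dark incubation, luminescence.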
# * marks the source's active call; other numbers are inactive results; ? = inconclusive; · = no result shown. Unless noted, the call rests on the fitted dose curve; in most records, active means well fitted curve in the direction sought with a large enough effect; inconclusive means small, poorly fitted or top-dose-only effect, or another doubt; inactive means no such curve, though single readings can be large; an effect the other way counts as inactive or inconclusive. On the % scale 0 is the no-effect control and ±100 the full control effect.
SMILES,Gal4-VP16 FLuc,IL1B secr inh,DT40 TDP1 CPT,RORgamma inh,ELG1 DNA repair,TDP1 cell noCPT
CC(=O)c1cccc(NC(=S)NC(=O)CC(C)C)c1,7.9µM*,-4,0%,?,21%,-7%
O=C(CN1C(=O)NC2(CCCc3ccccc32)C1=O)Nc1cccc(S(=O)(=O)N2CCCCC2)c1 (stereo not drawn),-10%,-2,?,?,-17%,16µM*
O=C(Nc1ccc(N=Nc2ccccc2)cc1)c1ccc(Cl)cc1Cl,?,-25,?,?,21%,?
N#Cc1ccc(CC(=O)c2ccccc2)[nH]c1=O,·,-7,10%,·,·,6%
CCCCn1cnc2c(SCc3ccc(Br)cc3)nc(N)nc21,·,-84*,?,·,·,?
CN(Cc1ccccc1F)C(=O)c1ccc(NC(=O)CC2SC(N3CCCCC3)=NC2=O)cc1 (stereo not drawn),·,-8,?,·,·,-16%
FC(F)(F)c1cccc(N2CCN(C(=S)NC3CCCC3)CC2)c1,?,-57*,?,?,?,16µM*
Cc1csc(NC(=O)c2ccc(C)c([N+](=O)[O-])c2)n1,14µM*,4,?,?,?,16µM*
CC(C)C[C@@H](CC(=O)N[C@H](CC(=O)N[C@@H]1CCCC[C@H]1C(=O)N[C@H](CC(=O)N[C@@H](CCC(=O)O)CC(=O)O)CC(C)C)C(C)C)NC(=O)[C@@H]1CCCC[C@H]1N,5%,·,·,6%,·,·
COc1ccc(CCNC(=S)Nc2cccc(C)c2)cc1,10µM*,1,?,7.1µM*,-6%,16µM*
COc1cccc(N2CCN(C(=O)Cn3c(=O)oc4ccccc43)CC2)c1,15%,24,4%,-2%,-6%,-4%
COCCCNC(=S)N/N=C/c1ccc2ccccc2c1,18µM*,-15,4%,4.5µM*,-6%,-29%
C[C@@H]1COC(=O)[C@H](Cc2ccc(F)cc2)C/C=C\C[C@@H](CC(=O)NCCO)C(=O)N1,·,6,-1%,·,8%,-10%
COC(=O)c1cc(S(=O)(=O)Nc2cc(OC)cc(OC)c2)cn1C,3%,5,-27%,24%,-3%,?
CCCN(CCC)S(=O)(=O)c1ccc(C(=O)NNc2nc(-c3ccccc3)c3cc(Br)ccc3n2)cc1,-1%,-24,-15%,?,?,-29%
CC(C)C[C@@H]1COc2cc(N(C)CCO)ccc2S(=O)(=O)N1,·,-11,2%,·,·,3%
CS(=O)(=O)N1CCC2(CC1)CN(C(=O)Nc1cccc(C#N)c1)C2,-15%,·,-1%,3%,·,4%
Cc1ccc(-n2nc3c(=O)n(CCCC(=O)NCc4cccc(F)c4)nc(C)c3c2C)cc1,-5%,-3,?,11%,-2%,15µM*
O=C(c1ccc(F)cc1Cl)N(c1ccccn1)C1CCCCC1,7%,4,18µM*,-4%,-2%,15µM*
COc1ccc(CNC(=O)Nc2nc(C(N)Cc3ccc(C(F)(F)F)cc3)cs2)cc1 (stereo not drawn),·,?,?,·,·,21µM*
CCOc1ccc(NC(=S)N(CCCN2CCCC2)Cc2cccn2Cc2ccc(Cl)cc2)cc1,-2%,-23,15µM*,13µM*,0%,?
Cc1nc(C(=O)Nc2cc(Cl)ccc2Cl)nn1-c1cc(OC(C)C)c(Cl)cc1Cl,0%,12,16µM*,-2%,12%,12µM*
CCOc1ccc(CCNC(=O)Cn2nnc(-c3ccccc3Cl)n2)cc1OCC,·,·,-24%,·,·,-27%
Cc1ccc(C(=O)/C=C/c2cn(CN3CCN(C)CC3)c3ccccc23)cc1,?,-55*,-22%,-31%,?,?
C=CCC(C)(NCc1ccccc1)C(=O)OCC (stereo not drawn),8%,·,·,2%,·,·
SMILES,Gal4-VP16 FLuc,IL1B secr inh,DT40 TDP1 CPT,RORgamma inh,ELG1 DNA repair,TDP1 cell noCPT
COc1cc(=O)n2c(c1C(=O)N(C)Cc1ccsc1)CCN(Cc1c(C)nc3sccn13)CC2,·,·,-4%,·,·,-24%
COc1cccc(C2(O)CCN(C(=O)C(C)C)CC2)c1,0%,24,3%,2%,?,13%
CC(=O)O[C@H]1C2OC(=O)C(C)=C2[C@@H]2OC(=O)[C@]3(CCC4OC41C)OC23 (stereo partly drawn),7%,-72*,15µM*,-13%,-6%,?
COc1ccc(C(=O)Nc2ccccc2C(=O)NCc2cccnc2)cc1OC,·,-3,3%,·,?,-9%
CCOC(=O)CSc1nc2ccc(NC(=O)c3ccc(F)cc3)cc2s1,·,·,-3%,·,·,-27%
Cc1ccc(-c2csc(NCCc3nc4cc(Cl)c(Cl)cc4n3CCCO)n2)cc1,·,-56*,?,·,·,?
CCCCCCCCc1nc(SC(C)C(=O)O)n[nH]1 (stereo not drawn),-2%,21,2%,-2%,-12%,3%
CC(C)CC(C)c1cc(N)nc2nc3ccccc3n12 (stereo not drawn),-12%,70,?,16µM*,0%,?
COc1ccc(S(=O)(=O)N2CCOCC2)cc1NC(=O)CN1C(=O)NC2(CCCC2)C1=O,·,4,-6%,·,8%,26%
CCOCCCNC(=S)N1CCC(C(=O)c2ccc3c(c2)OCCO3)CC1,-13%,-9,?,-11%,?,-13%
CC(=O)c1cccc(NC(=O)CN(c2cc(C)cc(C)c2)S(=O)(=O)c2c(C)noc2C)c1,·,·,16µM*,·,·,18µM*
CCOC(=O)Cc1csc(NC(=O)Nc2cccc(Cl)c2)n1,4%,0,?,40%,-19%,?
CCSc1nc(-c2ccccc2)nc2c1CCCC2,-15%,13,?,5%,-3%,?
CCc1nc(N2CCN(C(=O)c3ccccc3)CC2)c2c3c(sc2n1)CCCC3,-15%,-78*,?,-3%,?,23µM*
O=C(NC1CCCCC1)C(c1ccccc1F)n1c(=O)c(-c2cc3ccccc3[nH]2)nc2ccccc21 (stereo not drawn),·,65,?,·,·,15µM*
COC(=O)c1sccc1S(=O)(=O)N1CCN(c2ccc(C(C)=O)cc2)CC1,·,·,-26%,·,·,-28%
Cc1cccc(NC(=O)CN2CCN(C(=O)c3c(C)nn(Cc4ccccc4)c3C)CC2)c1C,·,8,-24%,·,-8%,-23%
Cc1nc(-c2cccc(NC(=O)c3cccs3)c2)cs1,-4%,11,-23%,31%,?,?
C/C(=N\NC(=S)NCCc1ccccc1)c1cccc(Br)c1,?,34,?,4.5µM*,-12%,?
COc1ccccc1N1CCN(S(=O)(=O)CCNC(=O)C2CCCC2)CC1,·,0,-28%,·,1%,?
CC1Cc2ccccc2N1CC(=O)NCc1ccc2c(c1)OCO2 (stereo not drawn),-11%,0,-11%,31%,-4%,?
